# Measurements taken from PubChem BioAssay (NCI).
# Values joined by “and” are separate entries in the source; they are usually repeats but may differ in a detail not shown here. Equal values may be shown once. The panel holds about 79,000 compounds, 15% with a hit somewhere; the sample as a whole holds those more often. Some structures have more than one record in an assay (separate samples or runs), and their calls can disagree. Active and inactive are the calls of the source. Rule as the data show it: active = growth inhibition above about 70%; inactive = the rest.
# How the values were obtained:
# [1] = NCI Yeast Anticancer Drug Screen. Data for the wt1 strain (AID 149);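 also: 0% = growth of vehicle-treated wt1 cultures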; settings: S. cerevisiae wt1 strain (SPY 50644) growth inhibition, stronger effect = higher value
# Outline: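 wt1 strain grown with compound or vehicle; inhibition taken from the growth difference.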
# [2] = NCI Yeast Anticancer Drug Screen. Data for the mgt1 strain (AID 153); settings: S. cerevisiae mgt1 mutant growth inhibition, stronger effect = higher value
# Outline: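 In the mgt1 strain, test compounds were added and growth inhibition was determined relative to vehicle-treated controls.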
# [3] = NCI Yeast Anticancer Drug Screen. Data for the rad50 strain (AID 155);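 also: 0% = growth of vehicle-only cultures of the same strain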; settings: S. cerevisiae rad50 strain growth inhibition, stronger effect = higher value
# Outline: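 DNA repair mutant yeast, compound exposure, growth read-out; inhibition is taken relative to vehicle.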
# [4] = NCI Yeast Anticancer Drug Screen. Data for the mec2-1 strain (AID 157); settings: S. cerevisiae mec2-1 strain, stronger effect = higher value
# Outline: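 Each compound was tested on mec2-1 yeast, a strain altered in DNA damage repair or cell cycle control. Growth inhibition is reported relative to vehicle.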
# [5] = NCI Yeast Anticancer Drug Screen. Data for the rad14 strain (AID 159);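 also: 0% = growth of vehicle-treated control cultures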; settings: S. cerevisiae rad14 strain growth inhibition, stronger effect = higher value
# Outline: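 DNA repair-defective yeast, compound-exposed; % growth inhibition derived by comparison with vehicle-treated controls.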
# [6] = NCI Yeast Anticancer Drug Screen. Data for the sgs1 mgt1 strain (AID 161);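 also: 0% = growth of cultures given vehicle only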; settings: S. cerevisiae sgs1 mgt1 strain, stronger effect = higher value
# Outline: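 Genetically altered yeast, compound exposure, growth inhibition relative to vehicle.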
# [7] = NCI Yeast Anticancer Drug Screen. Data for the CLN2oe strain (AID 163);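 also: 0% = growth of vehicle-only control cultures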; settings: S. cerevisiae CLN2oe strain, stronger effect = higher value
# Outline: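 First, the altered yeast strain was treated with each compound; second, its growth was measured; finally, inhibition was derived by comparison with vehicle controls.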
# [8] = NCI Yeast Anticancer Drug Screen. Data for the cln2 rad14 strain (AID 165);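 also: 0% = growth equal to vehicle treated cultures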; settings: S. cerevisiae cln2 rad14 strain, stronger effect = higher value
# Outline: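 Test compounds were added to cln2 rad14 yeast cultures; inhibition of growth was then determined by comparison with vehicle treatment.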
# [9] = NCI Yeast Anticancer Drug Screen. Data for the bub3 strain (AID 167); settings: S. cerevisiae bub3 mutant strain, stronger effect = higher value
# Outline: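 In this screen, a yeast mutant lacking normal mitotic checkpoint function is challenged with compound. Relative growth versus vehicle gives the inhibition value.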
# [10] = NCI Yeast Anticancer Drug Screen. Data for the wt2 strain (AID 169);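 also: 0% = growth of vehicle-treated yeast cultures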; settings: S. cerevisiae wt2 strain growth inhibition, stronger effect = higher value
# Outline: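 The panel's yeast strains carry defined changes in DNA repair or cell cycle genes. Each strain is grown with compound, and growth loss is scored relative to vehicle.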
# [11] = NCI Yeast Anticancer Drug Screen. Data for the mlh1 strain (AID 171);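 also: 0% = growth of vehicle-treated control cultures of the same strain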; settings: S. cerevisiae mlh1 strain growth inhibition, stronger effect = higher value
# Outline: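 Inhibition values reflect reduced yeast growth in the presence of compound, referenced to vehicle controls, using a strain chosen for its alteration in DNA repair or cell cycle control.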
# [12] = NCI Yeast Anticancer Drug Screen. Data for the sgs1 strain (AID 173);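 also: 0% = growth of vehicle-only control cultures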; settings: S. cerevisiae sgs1 mutant, stronger effect = higher value
# Outline: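 Vehicle-treated cultures served as reference for growth inhibition of a yeast strain altered in DNA damage repair or cell cycle control after compound exposure.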
# [13] = NCI Yeast Anticancer Drug Screen. Data for the mlh1 rad18 strain (AID 175); settings: S. cerevisiae mlh1 rad18 strain growth inhibition, stronger effect = higher value
# Outline: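 Inhibition values reflect reduced growth of mutant yeast versus vehicle-treated controls following compound exposure; the mutations affect DNA damage repair.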
# [14] = NCI Yeast Anticancer Drug Screen. Data for the rad18 strain (AID 177); settings: S. cerevisiae rad18 mutant growth inhibition, stronger effect = higher value
# Outline: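 Steps: expose repair-mutant yeast to compound; measure growth; express as inhibition relative to vehicle control.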
# [15] = at 5.0 µM (retest, dose inferred, filed as 0.5)
# [16] = at 50.0 µM (retest, dose inferred, filed as 5.0)
smiles,measurement,setting,value
O=[N+]([O-])O.[NH-]C1CCCCC1[NH-].[NH-]C1CCCCC1[NH-].[NH-]C1CCCCC1[NH-].[OH-].[OH-].[OH-].[Pt+4].[Pt+4].[Pt+4] (stereo not given),growth inhibition,[1]; at 1.2 µM,-15% (inactive)
same,growth inhibition,[1]; at 3.7 µM,-12% (inactive)
same,growth inhibition,[1]; at 11.0 µM,-14% (inactive)
same,growth inhibition,[1]; at 33.0 µM,-14% (inactive)
same,growth inhibition,[1]; at 100.0 µM,-3% (inactive)
same,growth inhibition,[2]; at 1.2 µM,-14% (inactive)
same,growth inhibition,[2]; at 3.7 µM,-15% (inactive)
same,growth inhibition,[2]; at 11.0 µM,-19% (inactive)
same,growth inhibition,[2]; at 33.0 µM,-12% (inactive)
same,growth inhibition,[2]; at 100.0 µM,-7% (inactive)
same,growth inhibition,[3]; at 1.2 µM,-6% (inactive)
same,growth inhibition,[3]; at 3.7 µM,-14% (inactive)
same,growth inhibition,[3]; [15],17% (inactive)
same,growth inhibition,[3]; at 11.0 µM,-14% (inactive)
same,growth inhibition,[3]; at 33.0 µM,-2% (inactive)
same,growth inhibition,[3]; [16],20% (inactive)
same,growth inhibition,[3]; at 50.0 µM,50.8% (inactive)
same,growth inhibition,[3]; at 100.0 µM,-11% (inactive)
same,growth inhibition,[4]; at 1.2 µM,12% (inactive)
same,growth inhibition,[4]; at 3.7 µM,-6% (inactive)
same,growth inhibition,[4]; [15],16% (inactive)
same,growth inhibition,[4]; at 11.0 µM,0% (inactive)
same,growth inhibition,[4]; at 33.0 µM,4% (inactive)
same,growth inhibition,[4]; [16],14% (inactive)
same,growth inhibition,[4]; at 50.0 µM,-15.5% (inactive)
same,growth inhibition,[4]; at 100.0 µM,63% (inactive)
same,growth inhibition,[5]; at 1.2 µM,-5% (inactive)
same,growth inhibition,[5]; at 3.7 µM,-16% (inactive)
same,growth inhibition,[5]; at 11.0 µM,-33% (inactive)
same,growth inhibition,[5]; at 33.0 µM,-5% (inactive)
same,growth inhibition,[5]; at 100.0 µM,-10% (inactive)
same,growth inhibition,[6]; [15],27% (inactive)
same,growth inhibition,[6]; [16],45% (inactive)
same,growth inhibition,[6]; at 50.0 µM,-22.4% (inactive)
same,growth inhibition,[7]; at 1.2 µM,-8% (inactive)
same,growth inhibition,[7]; at 3.7 µM,-17% (inactive)
same,growth inhibition,[7]; at 11.0 µM,-17% (inactive)
same,growth inhibition,[7]; at 33.0 µM,-23% (inactive)
same,growth inhibition,[7]; at 100.0 µM,-13% (inactive)
same,growth inhibition,[8]; [15],12% (inactive)
same,growth inhibition,[8]; [16],21% (inactive)
same,growth inhibition,[8]; at 50.0 µM,-7.35% (inactive)
same,growth inhibition,[9]; at 1.2 µM,-4% (inactive)
same,growth inhibition,[9]; at 3.7 µM,-9% (inactive)
same,growth inhibition,[9]; [15],20% (inactive)
same,growth inhibition,[9]; at 11.0 µM,-14% (inactive)
same,growth inhibition,[9]; at 33.0 µM,-14% (inactive)
same,growth inhibition,[9]; [16],25% (inactive)
same,growth inhibition,[9]; at 50.0 µM,-32% (inactive)
same,growth inhibition,[9]; at 100.0 µM,-9% (inactive)
same,growth inhibition,[10]; at 1.2 µM,-46% (inactive)
same,growth inhibition,[10]; at 3.7 µM,-58% (inactive)
same,growth inhibition,[10]; at 11.0 µM,-55% (inactive)
same,growth inhibition,[10]; at 33.0 µM,-51% (inactive)
same,growth inhibition,[10]; at 100.0 µM,-36% (inactive)
same,growth inhibition,[11]; at 1.2 µM,2% (inactive)
same,growth inhibition,[11]; at 3.7 µM,-10% (inactive)
same,growth inhibition,[11]; at 11.0 µM,-6% (inactive)
same,growth inhibition,[11]; at 33.0 µM,-13% (inactive)
same,growth inhibition,[11]; at 100.0 µM,12% (inactive)
same,growth inhibition,[12]; at 1.2 µM,-22% (inactive)
same,growth inhibition,[12]; at 3.7 µM,-30% (inactive)
same,growth inhibition,[12]; at 11.0 µM,-19% (inactive)
same,growth inhibition,[12]; at 33.0 µM,6% (inactive)
same,growth inhibition,[12]; at 100.0 µM,8% (inactive)
same,growth inhibition,[13]; [15],40% (inactive)
same,growth inhibition,[13]; [16],71% (active)
same,growth inhibition,[13]; at 50.0 µM,28.6% (inactive)
same,growth inhibition,[14]; at 1.2 µM,-21% (inactive)
same,growth inhibition,[14]; at 3.7 µM,2% (inactive)
same,growth inhibition,[14]; at 11.0 µM,18% (inactive)
same,growth inhibition,[14]; at 33.0 µM,54% (inactive)
same,growth inhibition,[14]; at 100.0 µM,82% (active)
ClC1=C(Cl)C(Cl)(Cl)SS1,growth inhibition,[3]; [15],100% (active)
same,growth inhibition,[3]; [16],99% (active)
same,growth inhibition,[3]; at 50.0 µM,88.7% (active)
same,growth inhibition,[4]; [15],100% (active)
same,growth inhibition,[4]; [16],99% (active)
same,growth inhibition,[4]; at 50.0 µM,91.5% (active)
same,growth inhibition,[6]; [15],100% (active)
same,growth inhibition,[6]; [16],99% (active)
same,growth inhibition,[6]; at 50.0 µM,92.1% (active)
same,growth inhibition,[8]; [15],100% (active)
same,growth inhibition,[8]; [16],99% (active)
same,growth inhibition,[8]; at 50.0 µM,91.5% (active)
same,growth inhibition,[9]; [15],100% (active)
same,growth inhibition,[9]; [16],99% (active)
same,growth inhibition,[9]; at 50.0 µM,89.3% (active)
same,growth inhibition,[13]; [15],99% (active)
same,growth inhibition,[13]; [16],99% (active)
O=C(O)c1ccccc1.[Ag],growth inhibition,[3]; at 1.2 µM,95% (active)
same,growth inhibition,[3]; at 3.7 µM,101% (active)
same,growth inhibition,[3]; [15],97% (active) and 58% (inactive)
same,growth inhibition,[3]; at 11.0 µM,99% (active)
same,growth inhibition,[3]; at 33.0 µM,99% (active)
same,growth inhibition,[3]; [16],99% (active) and 98% (active)
same,growth inhibition,[3]; at 50.0 µM,90.8% (active) and 91.2% (active)
same,growth inhibition,[3]; at 100.0 µM,99% (active)
same,growth inhibition,[4]; at 1.2 µM,89% (active)
same,growth inhibition,[4]; at 3.7 µM,101% (active)
same,growth inhibition,[4]; [15],95% (active) and 60% (inactive)
same,growth inhibition,[4]; at 11.0 µM,99% (active)
same,growth inhibition,[4]; at 33.0 µM,99% (active)
same,growth inhibition,[4]; [16],99% (active)
same,growth inhibition,[4]; at 50.0 µM,93.2% (active) and 93% (active)
same,growth inhibition,[4]; at 100.0 µM,99% (active)
same,growth inhibition,[6]; [15],99% (active) and -5% (inactive)
same,growth inhibition,[6]; [16],98% (active) and 99% (active)
same,growth inhibition,[6]; at 50.0 µM,93.1% (active) and 93.5% (active)
same,growth inhibition,[8]; [15],36% (inactive) and 39% (inactive)
same,growth inhibition,[8]; [16],97% (active) and 100% (active)
same,growth inhibition,[8]; at 50.0 µM,91.6% (active) and 91.4% (active)
same,growth inhibition,[9]; at 1.2 µM,93% (active)
same,growth inhibition,[9]; at 3.7 µM,101% (active)
same,growth inhibition,[9]; [15],100% (active) and -1% (inactive)
same,growth inhibition,[9]; at 11.0 µM,99% (active)
same,growth inhibition,[9]; at 33.0 µM,99% (active)
same,growth inhibition,[9]; [16],98% (active) and 99% (active)
same,growth inhibition,[9]; at 50.0 µM,91.5% (active)
same,growth inhibition,[9]; at 100.0 µM,99% (active)
